The record followed here is PubChem BioAssay (EPA / NIEHS).

SMILES strings stand for the structures. Inconclusive results are not listed. Active and inactive are the calls of the source. The calls were made as follows, unless noted: active = hit-call score of the fitted dose curve at least 0.9, where 1 is the maximum; inactive = score below 0.9.

A short description of assay [1]: APR_HepG2_CellCycleArrest_1hr: Apredica 1-hour HepG2 Assay for Cell Cycle Arrest (AID 2282666). As to conditions: high-content imaging, actives raise or lower the signal. The procedure, abridged:
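HepG2 cells exposed for 1 h to 0.39–200 uM compound (0.5% DMSO). Fixed, Hoechst-stained nuclei imaged by ArrayScan; DNA content quantified by Cell Cycle analysis; bidirectional fit against DMSO.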

A short description of assay [2]: ACEA_ER_80hr: ACEA Biosciences xCELLigence Real-Time Cell Analysis on Estrogen Receptor Agonism for Proliferation (AID 2282667; active = hit-call score of the fitted dose curve at least 0.9, where 1 is the maximum). As to conditions: T47D proliferation, impedance (xCELLigence), 80 h. The procedure, abridged: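 Estrogen-driven proliferation is captured as electrode impedance in T47D cells 80 h after compound addition. Test articles ran at 8 concentrations, 1:4 dilutions from 100 uM final, in two replicate plates.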

A short description of assay [3]: APR_HepG2_MicrotubuleCSK_1hr: Apredica 1-hour HepG2 Assay for Microtubule CSK Stabilty (AID 2282669). The note with it: HepG2 microtubule cytoskeleton imaging, actives raise or lower the signal. The method in brief:
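HepG2 cells exposed 1 h to 0.39–200 uM compound (0.5% DMSO, duplicates), then formaldehyde-fixed, permeabilized and immunostained for alpha-tubulin with Hoechst nuclei. Imaged by ArrayScan high-content analysis; bidirectional fit versus DMSO.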

Assay [4] in a line: APR_HepG2_p53Act_1hr: Apredica 1-hour HepG2 Assay for p53 Activation (AID 2282671). As to conditions: high-content imaging, actives raise or lower the signal. The method in brief: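 HepG2 cells treated 1 h with compound at 0.39–200 uM (10 concentrations, duplicate) in 0.5% DMSO. Formaldehyde-fixed, permeabilised cells immunostained for p53 with Hoechst 33342; high-content imaging, bidirectional fit versus DMSO.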

Assay [5] in a line: APR_HepG2_P-H2AX_1hr: Apredica 1-hour HepG2 Assay for H2AX Phosphorylation (AID 2282673). As to conditions: high-content imaging, actives raise or lower the signal. The procedure, abridged: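 HepG2 dosed 1 hr at 0.39-200 uM (0.5% DMSO final), duplicate. Fixed in 3.7% formaldehyde, Triton permeabilized, immunostained for phospho-histone H2A.x (1:200) with Hoechst 33342; ArrayScan 20x imaging, bidirectional fit vs DMSO.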

Assay [6] in a line: APR_HepG2_MitoMass_1hr: Apredica 1-hour HepG2 Assay for Mitochondrial Mass (AID 2282674). As to conditions: high-content imaging, actives raise or lower the signal. The procedure, abridged: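 HepG2 cells dosed 1 hr with 0.39-200 uM compound (0.5% DMSO), duplicate wells. Mitochondria stained with 250 nM MitoTracker Red CMXRos for 30 min before formaldehyde fixation, imaged at 20x by ArrayScan; bidirectional fit versus DMSO.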

A short description of assay [7]: APR_HepG2_MitoMembPot_1hr: Apredica 1-hour HepG2 Assay for Mitochondrial Membrane Potential (AID 2282675). The note with it: imaging, actives raise or lower the signal. The method in brief:
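HepG2 cells dosed 1 hour with 0.39–200 uM compound in duplicate, 0.5% DMSO final. MitoTracker Red CMXRos (250 nM, 30 min) loaded before formaldehyde fixation; fluorescence quantified by high-content imaging, bidirectional fitting versus DMSO.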

The nature of assay [8]: APR_HepG2_CellCycleArrest_24hr: Apredica 24-hour HepG2 Assay for Cell Cycle Arrest (AID 2282905).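 Also: cell cycle arrest scored as ratio of 2N to 4N nuclear DNA content.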 As to conditions: imaging, actives raise or lower the signal. The procedure, abridged: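 Compounds at 0.39–200 uM (0.5% DMSO) for 24 h, then fixed and Hoechst 33342 stained. Cell-cycle analysis of nuclear DNA content by high-content imaging, fitted bidirectionally versus DMSO.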

Assay [9] can be described thus: APR_HepG2_StressKinase_1hr: Apredica 1-hour HepG2 Assay for Stress Kinase (AID 2282906). The note with it: HepG2 stress kinase (phospho-c-Jun) imaging, actives raise or lower the signal. The procedure, abridged:
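HepG2 cells dosed 0.39-200 uM (0.5% DMSO) for 1 h, then formaldehyde-fixed. Stress kinase read by phospho-c-Jun immunofluorescence using high-content imaging; bidirectional fit vs DMSO.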

The nature of assay [10]: APR_HepG2_NuclearSize_24hr: Apredica 24-hour HepG2 Assay for Nuclear Size (AID 2282907). The note with it: high-content imaging, actives raise or lower the signal. The procedure, abridged: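 HepG2 cells exposed 24 h to compounds at 0.39–200 uM (0.5% DMSO), fixed, Hoechst 33342 stained and imaged at 20x; nuclear diameter measured by automated image analysis, fitted bidirectionally against DMSO controls.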

Assay [11] in a line: APR_HepG2_CellLoss_24hr: Apredica 24-hour HepG2 Assay for Cell Loss (AID 2282908).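 As to AC50: fit in both directions so a hit may be cell loss or gain.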 The note with it: high-content imaging. The procedure, abridged:
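HepG2 cells exposed 24 hr to 0.39–200 uM compound in duplicate at 0.5% v/v final DMSO. Cells fixed in 3.7% formaldehyde and Hoechst 33342-stained. Cell number came from nuclear imaging at 20x. Bidirectional fit versus DMSO.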

Assay [12] can be described thus: APR_HepG2_MicrotubuleCSK_24hr: Apredica 24-hour HepG2 Assay for Microtubule CSK Stabilty (AID 2282909). As to conditions: HepG2 microtubule cytoskeleton imaging, actives raise or lower the signal. The procedure, abridged: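 HepG2 cells were treated 24 hr with compound at 0.39–200 uM in duplicate (0.5% DMSO final), then fixed and permeabilized. Alpha-tubulin immunofluorescence was imaged by high-content microscopy, with bidirectional fitting against DMSO and taxol as positive control.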

The nature of assay [13]: APR_HepG2_MitoticArrest_24hr: Apredica 24-hour HepG2 Assay for Mitotic Arrest (AID 2282910). The note with it: high-content imaging, actives raise or lower the signal. The method in brief:
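HepG2 cells, 24 h exposure at 0.39-200 uM (10 concentrations, duplicate, 0.5% DMSO). Fixed, stained for phospho-histone H3 with Hoechst; imaged by high-content microscopy, bidirectional fit versus DMSO.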

A short description of assay [14]: APR_HepG2_MitoMembPot_24hr: Apredica 24-hour HepG2 Assay for Mitochondrial Membrane Potential (AID 2282911). The note with it: imaging, actives raise or lower the signal. The procedure, abridged:
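Mitochondrial dye uptake (MitoTracker Red CMXRos, 250 nM, 30 min pre-fixation) in HepG2 after 24 hr compound exposure, 0.39–200 uM; ArrayScan images at 20x, activity fitted in both directions relative to DMSO.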

Assay [15] can be described thus: APR_HepG2_MitoMass_24hr: Apredica 24-hour HepG2 Assay for Mitochondrial Mass (AID 2282912). As to conditions: high-content imaging, actives raise or lower the signal. The procedure, abridged:
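HepG2 cells exposed 24 hr to 0.39–200 uM compound, 0.5% v/v DMSO, in duplicate. Stained before fixation with 250 nM MitoTracker Red CMXRos for 30 min, then imaged at 20x with Hoechst nuclei. Fitted in both directions against DMSO.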

Assay [16] can be described thus: APR_HepG2_p53Act_24hr: Apredica 24-hour HepG2 Assay for p53 Activation (AID 2282913).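 Also: p53 protein immunofluorescence averaged per cell in HepG2 with Hoechst nuclei.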 The note with it: high-content imaging, actives raise or lower the signal. The method in brief: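 Following 24 hr dosing of HepG2 at 0.39–200 uM, the cells undergo formaldehyde fixation, Triton permeabilization and multiplexed antibody labeling that includes p53 (Cy5). Signal from the imaging is referenced to DMSO solvent controls.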

A short description of assay [17]: APR_HepG2_CellCycleArrest_72hr: Apredica 72-hour HepG2 Assay for Cell Cycle Arrest (AID 2282914). The note with it: high-content imaging, actives raise or lower the signal. The method in brief: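 Using multiplexed high-content imaging, HepG2 nuclei stained with Hoechst 33342 (2 ug/mL) were analysed for DNA content after fixation and permeabilization. Treatment lasted 72 hr across 0.39–200 uM in duplicate with final DMSO 0.5% v/v; DMSO served as negative control.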

Assay [18] is described as follows: APR_HepG2_MitoticArrest_1hr: Apredica 1-hour HepG2 Assay for Mitotic Arrest (AID 2282672). The note with it: high-content imaging, actives raise or lower the signal. The method in brief: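 HepG2 cells exposed 1 hr to compounds at 0.39–200 uM (0.5% v/v DMSO final), then fixed in 3.7% formaldehyde and immunostained for phospho-histone H3 with Hoechst 33342. Mitotic arrest scored by automated fluorescence imaging, fitted bidirectionally versus DMSO.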

A short description of assay [19]: APR_HepG2_NuclearSize_1hr: Apredica 1-hour HepG2 Assay for Nuclear Size (AID 2282670). The note with it: high-content imaging, actives raise or lower the signal. The method in brief:
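HepG2 cells dosed 1 hr with 0.39–200 uM compound (0.5% DMSO), formaldehyde-fixed, Hoechst 33342-stained and imaged at 20x; nuclear diameter from nuclear stain, fitted bidirectionally against DMSO.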

For `Nc1c(Cl)c(Cl)nc(C(=O)O)c1Cl`, the outcome in assay [1], in assay [2], in assay [3], in [4], in assay [5] and in assay [6] was inactive. In addition, the result in assay [7], in assay [8], in [9], in assay [10], in assay [11] and in [12] was inactive. The molecule was classed as inactive in [13], in [14], in assay [15], in assay [16] and in assay [17].

For the molecule `O=c1n(Cl)c(=O)n(Cl)c(=O)n1Cl`, the outcome in assay [1], in assay [2], in [3], in assay [4], in [5] and in assay [6] was inactive. The outcome in assay [8], in [9], in assay [10], in assay [11], in [12] and in [13] was inactive. Besides, the molecule was classed as inactive in [14], in [15], in [16] and in assay [17].

On to `CC(C)N1C(=O)N(c2ccccc2)CSC1=NC(C)(C)C`, for which the result in [1], in [2], in assay [3], in [4], in assay [18] and in [5] was inactive. For the same molecule, the result in assay [6], in assay [9], in [10], in assay [14], in assay [15] and in assay [16] was inactive. Also, the result in assay [17] was inactive. In addition, the AC50 was 97.8 µM (active) in assay [8], 115 µM (active) in [11], 76.6 µM (active) in assay [12] and 114 µM (active) in [13].

For the molecule `CCOP(=S)(OCC)Oc1nc(Cl)n(C(C)C)n1`, the call in [1], in assay [2], in [3], in [4], in [18] and in [5] was inactive. Moreover, the outcome in assay [6], in [8], in assay [9], in [10], in [11] and in [12] was inactive. The call in assay [13], in assay [14], in assay [15] and in assay [16] was inactive.

Take `C=CCOC(=O)C(C)(C)OC(=O)c1cc(-n2c(=O)cc(C(F)(F)F)n(C)c2=O)ccc1Cl`: the molecule was classed as inactive in [1], in assay [2], in [3], in [4], in [5] and in assay [6]. The molecule was called inactive in assay [8], in assay [9], in assay [10], in [11], in assay [12] and in assay [13]. In addition, the molecule was called inactive in assay [14], in assay [15], in assay [16] and in [17].

Turning to `CC(C)=CC1C(C(=O)OCc2coc(Cc3ccccc3)c2)C1(C)C` (stereo unspecified), the molecule was called inactive in [1], in assay [2], in assay [3], in [5], in assay [6] and in assay [9]. Also, the outcome in assay [10], in assay [11], in [12], in assay [13] and in assay [15] was inactive. In addition, the values for the AC50 in assay [7], in [8] and in assay [14] were 98.4 µM (active), 62.5 µM (active) and 100 µM (active), respectively.

In the case of `COC(=O)NS(=O)(=O)c1ccc(N)cc1`, the call in assay [1], in assay [2], in assay [3], in [19], in [4] and in assay [5] was inactive. The outcome in assay [6], in [7], in assay [8], in assay [9], in assay [10] and in [11] was inactive. Moreover, the molecule was called inactive in assay [12], in assay [13], in [14], in assay [15], in [16] and in assay [17].

As to `C=C(C)CN(CC)c1c([N+](=O)[O-])cc(C(F)(F)F)cc1[N+](=O)[O-]`, the call in assay [1], in assay [2], in [3], in assay [4], in assay [18] and in [5] was inactive. The molecule was called inactive in [6], in [8], in [9], in assay [10], in assay [11] and in assay [12]. Further, the outcome in assay [13], in assay [14], in assay [15], in [16] and in assay [17] was inactive.
